Source: PubChem BioAssay AID504332 (National Center for Advancing Translational Sciences (NCATS), 2011)
Out of some 350,000 compounds screened, about 31,000 (8.9%) were called active. Roughly 15% stayed inconclusive and do not appear here. The list comes from a sample in which actives are over-represented; it also holds similar structures and randomly drawn compounds. A call without a number means that no potency is given here. Values without a mark were called inactive. Calls follow the shape of the dose curve; as a rule, active = well fitted inhibition curve with a large enough effect; inconclusive = small, poorly fitted or top-dose-only effect; inactive = no such curve, though single readings can be large or run the other way.

biological target: Histone-lysine N-methyltransferase EHMT2 (Homo sapiens) (UniProt Q96KQ7); assay: qHTS Assay for Inhibitors of Histone Lysine Methyltransferase G9a; settings: G9a H3K9 monomethylation, AlphaScreen, 2 h; series mostly up to 59 µM; also: nearly all actives have a fitted effect of over 75% in size
Sequence (Q96KQ7 913-1193 limits assumed): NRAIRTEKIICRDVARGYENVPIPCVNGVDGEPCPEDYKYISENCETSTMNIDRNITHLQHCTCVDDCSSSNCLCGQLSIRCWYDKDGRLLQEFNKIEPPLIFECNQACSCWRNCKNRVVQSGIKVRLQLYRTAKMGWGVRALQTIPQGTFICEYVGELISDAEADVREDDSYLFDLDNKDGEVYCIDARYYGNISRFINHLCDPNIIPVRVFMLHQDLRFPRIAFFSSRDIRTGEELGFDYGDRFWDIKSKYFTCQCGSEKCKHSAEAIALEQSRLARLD
Outline: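 G9a (20 nM) preincubated 15 min RT with compounds, then 500 nM biotinylated H3K9 peptide and 20 uM SAM added; 2 h RT reaction. Monomethyl-H3K9 product detected by AlphaScreen with anti-H3K9me1 antibody, streptavidin donor and anti-rabbit IgG acceptor beads.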
Potency is read from the fitted curve at half-maximal effect.

SMILES	Potency	activity, negative = inhibition
Cc1ccc2[nH]c(C)c(CCNC(=O)NC3CCCCC3)c2c1		3.69% [at 102 µM]
Cc1ccc(C)c(NC(=O)COC(=O)Cn2c(C)csc2=O)c1	inactive	
CCC(Sc1nnc(-c2ccc(OC)cc2)c(-c2ccc(OC)cc2)n1)C(=O)NC1CCCCC1 (centres undefined)	inactive	
Cc1cc(C(C)(C)C)cc(S(=O)(=O)Nc2ccc(C(=O)O)cc2)c1C	inactive	
CNC(=S)N/N=C/c1ccc(N2CCOCC2)s1	28.2 µM (active)	
O=C(CSc1nnc(-c2cccs2)n1-c1ccccc1)N1CCN(C(=O)c2ccco2)CC1	7.08 µM (active)	
COc1ccc(/C=N/Nc2ccccc2C(=O)O)cc1	79.4 µM (active)	
Cc1c(C(=O)Nc2ccccn2)oc2ccc(Br)cc12	inactive	
O=C(Oc1cccc(C(=S)N2CCOCC2)c1)c1cccc(Cl)c1		-2.25% [at 102 µM]
Cc1ccc(S(=O)(=O)N2CCOCC2)cc1C(=O)NCc1ccc(F)cc1	inactive	
COc1ccccc1CNC(=O)COC(=O)c1sc(C)nc1C		11.2% [at 2.33 µM]
Cc1ccc(NC(=O)CN2c3ccccc3S(=O)(=O)c3ccccc32)cc1F	inactive	
COc1cccc(CNC(=O)c2ccc3c(c2)N(Cc2ccc(C(F)(F)F)cc2)C(=O)c2ccccc2S3)c1OC	inactive	
COc1cc(NC(=S)NCc2ccc(S(N)(=O)=O)cc2)cc(OC)c1	17.8 µM (active)	
CN=c1scc(-c2cc(OC)ccc2OC)n1/N=C/c1c(C)[nH]c2ccccc12	12.6 µM (active)	
COC(=O)C1(C)NC(c2ccc(F)cc2)C2C(=O)N(c3ccccc3)C(=O)C21 (centres undefined)	inactive	
CCOC(=O)CN(Cc1ccc(OC)c(OC)c1)S(=O)(=O)c1ccc(OC)cc1	inactive	
Cc1csc(NC(=O)CSc2ccc(-c3ccc(F)cc3)nn2)n1	inactive	
CCCCC(CC)CNC(=O)C1CCN(S(=O)(=O)c2cccc3nsnc23)CC1 (centres undefined)	inactive	
CCOC(=O)N1CCN(S(=O)(=O)c2cc(Br)cc3c2N(C(=O)C2CC2)CC3)CC1	inactive	

SMILES	Potency	activity, negative = inhibition
CCCc1ccc(OCCNC(=O)c2ccco2)cc1	inactive	
COc1ccc(S(=O)(=O)n2nc(C)c(S(=O)(=O)N3CCCCCC3)c2C)cc1	inactive	
O=C(O)c1n[nH]nc1-c1ccccc1	3.55 µM (active)	
CCS(=O)(=O)c1cc([N+](=O)[O-])c(Sc2ccccc2N)s1	1.12 µM (active)	
CC1CCC(NC(=O)C2c3ccccc3C(=O)N2Cc2ccc3c(c2)OCO3)CC1 (centres undefined)	inactive	
CCOc1ccc(OCC)c(NS(=O)(=O)c2ccc3[nH]c(=O)ccc3c2)c1	inactive	
CC(OC(=O)c1cc2ccccc2o1)C(=O)Nc1ccc(N2CCOCC2)cc1 (centres undefined)		-43.1% [at 12.7 µM]
O=C(COc1ccccc1)NCc1ccc2c(c1)CCN2C(=O)c1ccc(F)cc1	inactive	
COc1ccc(OCc2n[nH]c(=S)n2N)cc1	1.78 µM (active)	
Cc1cc(C(=O)CCC(=O)NNC(=O)c2ccccc2O)c(C)s1	inactive	
CN(CC(=O)NCc1cccnc1)S(=O)(=O)c1cc(Cl)ccc1Cl	inactive	
COc1ccc(Cl)cc1NC(=O)CCn1c(=O)c2cccn2c2ccccc21	inactive	
Cc1ccc(-c2onc(C)c2C)cc1S(=O)(=O)Nc1ccccn1	inactive	
CC(C)Cc1nnc(NC(=O)CCc2ccccc2)s1	35.5 µM (active)	
CCOC(=O)c1cnc2ccc(F)cc2c1Nc1ccc2c(c1)OCCO2	inactive	
Cc1ccc(CN2CCN(Cc3ccccc3-c3ccco3)CC2CCO)o1 (centres undefined)	inactive	
O=C(CN(CC1CCCO1)C(=O)CNS(=O)(=O)c1ccc(Cl)cc1)NCc1ccccc1 (centres undefined)	inactive	
CCc1ccc(NC(=O)c2cc(S(=O)(=O)N3CCCC(C)C3)cn2C)cc1 (centres undefined)	inactive	
O=C(NCc1ccncc1)C1CCCN(S(=O)(=O)c2ccc(Br)cc2)C1 (centres undefined)		-5.72% [at 102 µM]
COc1ccc(/C=N/NS(=O)(=O)c2ccc(NC(C)=O)cc2)cc1		0.351% [at 102 µM]

SMILES	Potency	activity, negative = inhibition
CCOc1ccccc1/C=N/Nc1nc2ccccc2o1	inactive	
Cc1ccc(NC(=O)Cn2cnc3nc4c(cc3c2=O)CCCC4)cc1Cl	inactive	
COc1ccc(CN2CCC(n3nccc3NC(=O)CCCc3ccccc3)CC2)cc1C	inactive	
Cc1cc(C)cc(NC(c2nnc(-c3cccc(F)c3)o2)c2ccc(F)cc2Cl)c1 (centres undefined)	inactive	
CCOc1ccc(Nc2ncnc3scc(-c4ccc(OC)cc4)c23)cc1		2.22% [at 12.7 µM]
O=C1/C(=C/c2cccs2)CCc2ccccc21	inactive	
Cc1ccn2c(Nc3ccc4c(c3)OCCO4)c(-c3ccc(C)s3)nc2c1	inactive	
Cc1cc(C)cc(OCC(=O)Nc2nc(-c3ccc(F)cc3)ns2)c1	inactive	
Cc1cc(-c2csc(N)n2)c(C)n1-c1ccccc1	11.2 µM (active)	
O=C(NCCCO)c1nn(-c2ccc(Cl)cc2)nc1CO	inactive	
Cc1cccc(C(=O)OCC(=O)Nc2ccc(F)cc2)c1	inactive	
CC(=O)c1ccc(OCCCC(=O)Nc2ccc(C)c(S(=O)(=O)N3CCOCC3)c2)cc1	50.1 µM (active)	
CC(C)(C)OC(=O)N1CCC(c2c(C(=O)N3CCc4ccccc4C3)cnn2-c2ccc(F)cc2)CC1	inactive	
Cc1nnc2sc(-c3ccco3)nn12	inactive	
Cn1nnc2c(N3CCN(c4ccccc4)CC3)ncnc21	inactive	
COCCCn1c(SCC(=O)NC2CCCC2)nnc1-c1ccccc1	inactive	
Cc1ccc(SCC(=O)Nc2ccc3oc(-c4ccccc4C)nc3c2)cc1	inactive	
O=C(Cc1ccccc1Cl)N1CCOCC1	inactive	
CCCC1CCC(=NNC(=S)NCCc2ccccc2)CC1 (centres undefined)	14.1 µM (active)	
